# USP8 block: blocks human USP8 ubiquitin-rhodamine cleavage. actives 4.2% (n = 47,000). inhibition, % at 20 µM. P40818. purified USP8, Ub-rhodamine cleavage fluorescence, 30 min. AID 1645853
# USP10 block: blocks human USP10 ubiquitin-rhodamine cleavage. Q14694. inhibition, % at 20 µM. AID 1645856. actives 1.1% (n = 47,000). purified USP10, Ub-rhodamine fluorescence, 60 min
# USP28 inh: blocks human USP28 ubiquitin-rhodamine cleavage. AID 1645857. Q96RU2. actives 3% (n = 47,000). inhibition, % at 25 µM. purified USP28, Ub-rhodamine cleavage fluorescence, 30 min
# USP17 block: inhibitors of human USP17 deubiquitinase; actives 6.5% (n = 47,000); A8MUK1; inhibition, % at 50 µM; purified USP17, Ub-rhodamine cleavage fluorescence, 3 h
# Target sequence (A8MUK1 whole entry, looked up): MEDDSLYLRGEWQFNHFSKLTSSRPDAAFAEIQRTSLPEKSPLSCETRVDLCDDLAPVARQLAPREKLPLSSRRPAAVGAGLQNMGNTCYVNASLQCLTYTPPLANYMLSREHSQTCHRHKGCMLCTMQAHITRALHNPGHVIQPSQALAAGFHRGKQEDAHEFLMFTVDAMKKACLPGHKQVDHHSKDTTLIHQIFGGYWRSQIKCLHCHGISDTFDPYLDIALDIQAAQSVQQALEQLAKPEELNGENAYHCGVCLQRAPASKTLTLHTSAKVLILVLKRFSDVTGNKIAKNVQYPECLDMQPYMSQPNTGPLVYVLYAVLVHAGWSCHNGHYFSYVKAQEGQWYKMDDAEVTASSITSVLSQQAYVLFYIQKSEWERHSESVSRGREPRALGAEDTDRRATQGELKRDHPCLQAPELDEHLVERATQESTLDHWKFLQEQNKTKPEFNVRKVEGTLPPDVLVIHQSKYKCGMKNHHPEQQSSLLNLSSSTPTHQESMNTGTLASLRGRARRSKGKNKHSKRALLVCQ
# USP30 inh: human USP30 deubiquitinase inhibition; inhibition, % at 25 µM; Q70CQ3; purified USP30, Ub-rhodamine cleavage fluorescence; actives 5.3% (n = 47,000)
# Hits are given with their value; 0 = inactive; - = no result shown. The list is not random: actives were taken first. Their share in the collection is about 13%. Rule as the data show it: active = inhibition above about 30%; inactive = the rest.
SMILES,USP8 block,USP10 block,USP28 inh,USP17 block,USP30 inh
Cc1cc(C)cc(NC(=O)CCc2c(C)nn(-c3cc(N4CCOCC4)ncn3)c2C)c1,0,0,0,0,0
COCCCNC(=O)Cn1c(=O)n(CC2CCC(C(=O)NC3CCCC3)CC2)c(=O)c2ccccc21 (stereo not drawn),0,0,0,0,0
CCc1ccc(-n2c(C)cc(/C=C3\C(=N)N4N=CSC4=NC3=O)c2C)cc1,62,40,0,46,0
O=C(CCCC(=O)OCC(=O)c1ccc(F)cc1)Nc1cccc(Cl)c1,0,0,0,0,0
O=C(Nc1ccccc1Cl)N1CCN(c2cnn3cnnc3c2)CC1,0,0,0,0,0
Cc1ccccc1NS(=O)(=O)c1cc2[nH]c3c(c2cc1C)C(=O)CCC3,40,0,57,58,69
Cc1ccc(C(C(=O)NCc2ccc3c(c2)OCO3)N(C(=O)c2ccc3c(c2)OCCO3)C2CCCC2)cc1 (stereo not drawn),47,0,0,49,0
CCOc1ccc(N2Cc3ccc(OC)c(OC)c3C2=O)cc1,0,0,0,38,0
Cc1nc(C2CCNCC2)nc2c1CC(=O)N2CCc1ccccc1,0,0,0,0,0
CC(C)(C)c1n[nH]c(C2CN(C(=O)CCn3ccnc3)CCO2)n1 (stereo not drawn),0,0,0,0,0
COc1ccc(-n2ccc(=O)c(-c3nc(-c4ccc(F)cc4)no3)n2)cc1,85,0,0,31,35
O=C(Nc1nnc2n1CCCS2)c1cc2ccccc2o1,0,0,51,0,0
CCN1C(=O)[C@H]2CN(CC(C)C)C[C@H]2C12CCN(C(=O)Nc1ccccc1)CC2,0,0,-,0,-
O=C(Cn1cnc2sccc2c1=O)N1CCc2ccccc21,0,0,0,0,0
O=C(Nc1cccc(Oc2ccccc2)c1)c1ccc2nc[nH]c2c1,0,0,34,0,0
Cc1cn2nc(N3CCC(C4CCCCCN4C(N)=O)CC3)sc2n1 (stereo not drawn),0,0,0,0,0
O=C(COc1ccc(Cl)cc1)N1CCc2[nH]nc(-c3ccc(Cl)cc3)c2C1,0,0,0,0,33
CCCCN(c1ccccc1)S(=O)(=O)c1cccc(C(=O)Nc2cccc(C(C)=O)c2)c1,0,0,0,0,0
C/C1=C/C=C/C=C\[C@H](C)[C@@H](O)CC(=O)/C(C)=C/C[C@H](O)/C=C/[C@H](C)[C@H](O)[C@@H](C)/C=C(\C)C(=O)c2c(O)c(C)cc3c2C(=O)C=C(NC1=O)C3=O,0,0,0,0,0
COc1ccc(OC)c(CNC(=O)c2cc(S(=O)(=O)N3CCCC3)ccc2Cl)c1,0,0,0,0,0
COc1ccc(-c2nc3ccccc3o2)cc1NC(=O)Cc1ccc(OC)c(OC)c1,0,0,0,0,0
CCC(CC)C(=O)N1CCC(c2nc3c(nnn3Cc3ccc(C)cc3)c(=O)[nH]2)CC1,0,0,0,0,0
CCn1cc(-c2nc(-c3ccccc3)no2)c(=O)c2cc(F)ccc21,0,0,0,67,0
O=C(NC1CCCCC1)C1CCN(c2ccc(N3CCCCC3)nn2)CC1,0,0,0,0,0
O=c1ccc(-c2noc(CCC3CCCC3)n2)c[nH]1,0,0,43,0,0
SMILES,USP8 block,USP10 block,USP28 inh,USP17 block,USP30 inh
NC(=O)c1cc2cc(F)ccc2nc1C1CCN(C(=O)C2CC2)CC1,0,0,0,0,0
CN(C)c1cc(-n2cnc(C(=O)NCc3ccccc3Cl)c2)ncn1,0,0,0,52,0
COc1ccccc1C(=O)N[C@H]1[C@H](O)[C@H](O)C[C@@H]1c1ccccc1C,0,0,0,0,0
Fc1ccc(CNc2cc(-n3ccnc3)ncn2)c(F)c1,0,0,0,0,0
O=C(Nc1cccc2ccccc12)N1CCC(c2nc3c(nnn3Cc3ccc(F)cc3)c(=O)[nH]2)CC1,97,0,38,91,36
O=C(NCC(=O)N1CCN(c2ccccc2)CC1)c1ccccc1,0,0,0,0,0
CC1(c2ccccc2)NC(=O)N(CC(=O)NCc2ccccc2)C1=O (stereo not drawn),0,0,0,0,0
O=C(NCc1ccc(F)cc1)c1cc(-n2cnnn2)ccc1Cl,0,0,30,67,30
CC(C)(C)c1cc2n(n1)CCN(Cc1cccc(C(F)(F)F)c1)C2,0,0,0,0,0
COC(=O)c1ccccc1NC(=O)CSc1nnc(CNc2ccc(F)cc2)n1CC1CCCO1 (stereo not drawn),96,0,0,90,0
COc1ccc(C)cc1NC(=O)Nc1nnc(CC(=O)NCc2ccccc2)s1,38,0,0,0,0
Cc1ccc(-c2nnn(CC(=O)N(c3ccc(C4CCCCC4)cc3)C(C(=O)NC3CCCCC3)c3ccc(F)cc3)n2)o1 (stereo not drawn),0,0,0,33,0
CCOc1ccc(NC(=O)c2nc3c(=O)[nH]c4cc(C)ccc4n3n2)cc1,0,0,0,54,0
CCC(=O)N1CCCc2ccc(NC(=O)c3cccc(OC)c3)cc21,0,0,37.3,0,0
Cc1c(C(=O)NCCC(C)C)nnn1-c1cccc2c1CCN(Cc1cccnc1)C2,0,0,0,0,0
CCN(C(=O)c1cccc(-n2nc(C)cc2C)c1)[C@H]1C[C@@H](c2ccccc2)OC2(CCNCC2)C1,0,0,0,0,34
O=C(Cn1c(-c2ccccc2)ncc(C(=O)NC2CC2)c1=O)Nc1ccccc1,30,0,0,36,73
O=C(Nc1c2c(nn1-c1cccc(Cl)c1)CS(=O)(=O)C2)c1ccc(Cl)cc1,0,0,0,0,0
CCn1ccc2c(cc(C(=O)Nc3cc(C)ccc3C)n2C)c1=O,0,0,0,-,0
CCC(=O)Nc1c(C)noc1/C=C\c1ccc(S(=O)(=O)Nc2ccc(F)cc2F)cc1,0,0,0,0,46
COc1ccc(CNC(=O)C2=CCN(Cc3ccccc3)CC2)cc1,0,0,0,0,0
O=C(Nc1ccc(Cl)cc1)Nc1cccn2ncnc12,0,0,39,0,52
CN(C)S(=O)(=O)c1ccc2nc(NC(=O)c3ccc4ccccc4n3)sc2c1,0,0,0,0,0
O=C(Nc1cc2c3c(c1)CC(=O)N3CCC2)c1ccc([N+](=O)[O-])cc1,0,0,0,0,0
COc1ccc(-c2cc(N3CCC(NC(=O)c4ccccc4)C3)n[nH]2)cc1 (stereo not drawn),0,0,0,56,0
C[C@H](NC(=O)Cc1ccccc1F)c1nc2cc(-c3ccc(F)cc3)ncn2n1,0,0,0,0,35
O=c1[nH]c(C2CCN(S(=O)(=O)c3ccc(S(=O)(=O)N4CCOCC4)cc3)CC2)nc2c1nnn2Cc1ccc(F)cc1,89,45,0,0,0
O=C(Cn1ccc2ccc([N+](=O)[O-])cc21)NCc1ccc2c(c1)OCO2,0,0,0,0,0

# Assay outcomes from PubChem.
